# From PubChem BioAssay (NCATS)
# Records with an inconclusive call do not appear. Active and inactive are the calls of the source. Unless noted, the call rests on the fitted dose curve; in most records, active means well fitted inhibition curve with a large enough effect; inconclusive means small, poorly fitted or top-dose-only effect; inactive means flat fitted curve, though single readings scatter.
# How the values were obtained:
# [1] = qHTS drug screen for cell cycle checkpoint inhibitors in PARPi-resistant BRCA-mutant ovarian cancer cell lines. (AID 1963452; calls by dose curve); conditions: PEO1/OlaR viability, CellTiter-Glo luminescence, 96 h, stronger effect = lower value
# Outline: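 PEO1, PEO4 and PEO1/OlaR ovarian cancer cells, 600 per well, exposed 96 h at 37C to a dilution series. Viability read by CellTiter-Glo luminescence, normalized to DMSO and empty wells; activity summarized as Z-AUC.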
# [2] = qHTS profiling for inhibitors of Plasmodium falciparum proliferation (AID 504749); further: nearly all actives have a fitted effect of over 60% in size; further: potency means the concentration at half of the fitted maximal effect;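 on activity, negative = inhibition: 0% = DMSO vehicle and full inhibition = artemisinin control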; conditions: P. falciparum in erythrocytes, SYBR Green DNA, 72 h
# Outline: (§1)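 P. falciparum-infected erythrocytes (0.3% parasitemia, 2.5% hematocrit final) were exposed to compounds for 72 h at 37 C in 5% CO2, then lysed with SYBR Green buffer overnight at room temperature; parasite DNA fluorescence was normalized to artemisinin and DMSO controls.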
# 3D7 = assay: as above; conditions: P. falciparum in erythrocytes, SYBR Green DNA, 72 h; series mostly up to 28.7 µM
# Outline: as §1
# 7G8 = assay: as above; conditions: P. falciparum in erythrocytes, SYBR Green DNA, 72 h; series mostly up to 28.7 µM
# Outline: as §1
# AA1029 = assay: as above; conditions: P. falciparum in erythrocytes, SYBR Green DNA, 72 h; series mostly up to 28.7 µM
# Outline: as §1
# AS120 = assay: as above; conditions: P. falciparum in erythrocytes, SYBR Green DNA, 72 h; series mostly up to 28.7 µM
# Outline: as §1
# ATS189 = assay: as above; conditions: P. falciparum in erythrocytes, SYBR Green DNA, 72 h; series mostly up to 28.7 µM
# Outline: as §1
# ATS95 = assay: as above; conditions: P. falciparum in erythrocytes, SYBR Green DNA, 72 h; series mostly up to 28.7 µM
# Outline: as §1
# C2A = assay: as above; conditions: P. falciparum in erythrocytes, SYBR Green DNA, 72 h; series mostly up to 28.7 µM
# Outline: as §1
# CP185 = assay: as above; conditions: P. falciparum in erythrocytes, SYBR Green DNA, 72 h; series mostly up to 28.7 µM
# Outline: as §1
# CP191 = assay: as above; conditions: P. falciparum in erythrocytes, SYBR Green DNA, 72 h; series mostly up to 28.7 µM
# Outline: as §1
# CP192 = assay: as above; conditions: P. falciparum in erythrocytes, SYBR Green DNA, 72 h; series mostly up to 28.7 µM
# Outline: as §1
# CP194 = assay: as above; conditions: P. falciparum in erythrocytes, SYBR Green DNA, 72 h; series mostly up to 28.7 µM
# Outline: as §1
# [3] = qHTS for identification of novel therapeutic agents for treatment of microphthalmiaassociated transcription factor (MiT) renal cell carcinoma (RCC) (AID 1963991; calls by dose curve; further: potency means the concentration at half of the fitted maximal effect); conditions: CellTiter-Glo, 48 h; for z-score: stronger effect = lower value; for Potency: active = Z-AUC below -0.8 in all three lines
# Outline: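 Curves over 11 concentrations were fitted to CellTiter-Glo luminescence, scaled between empty wells (0%) and DMSO (100%) viability. Cells were UOK109, UOK124 and UOK145 TFE3-fusion RCC lines at 500/well, exposed 48 hours at 37 C.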
# [4] = measured here: PEO1 parental Z-AUC
# [5] = at 28.7 µM (top of the series), parasite line A
# [6] = at 28.7 µM (top of the series), parasite line B
# [7] = TFE3-RCC UOK109 viability, measured here: UOK109 Z-AUC
# [8] = TFE3-RCC viability, measured here: UOK124 Z-AUC
# [9] = TFE3-RCC viability, measured here: UOK145 Z-AUC
smiles,measurement,setting,value
Cc1cn[nH]c1,Z-AUC,[1],1.01 (inactive)
same,Z-AUC,[1]; [4],0.488
same,Z-AUC,[1]; measured here: PEO4 Z-AUC,0.423
same,"activity, negative = inhibition",[2]; [5],7.67% (inactive)
same,"activity, negative = inhibition",[2]; [6],14.9% (inactive)
same,Potency,3D7,inactive
same,Potency,7G8,inactive
same,Potency,AA1029,inactive
same,Potency,AS120,inactive
same,Potency,ATS189,inactive
same,Potency,ATS95,inactive
same,Potency,C2A,inactive
same,Potency,CP185,inactive
same,Potency,CP191,inactive
same,Potency,CP192,inactive
same,Potency,CP194,inactive
NC(=O)C1CCCc2c1[nH]c1ccc(Cl)cc21 (stereo unspecified),Z-AUC,[1],-0.722 (inactive)
same,Z-AUC,[1]; [4],0.489
same,Z-AUC,[1]; measured here: PEO4 Z-AUC,-0.557
same,z-score,[3]; [7],0.0433
same,z-score,[3]; [8],0.823
same,z-score,[3]; [9],0.151
CC[C@@H](C)[C@H](NC(=O)[C@H](CC1CCCCC1)NC(=O)c1ccno1)C(=O)N1CCC2(CCc3ccccc32)CC1,Z-AUC,[1],-0.29 (inactive)
same,Z-AUC,[1]; [4],-0.177
same,Z-AUC,[1]; measured here: PEO4 Z-AUC,-0.471
same,z-score,[3]; [7],0.139
same,z-score,[3]; [8],0.261
same,z-score,[3]; [9],-0.242
NC(=O)c1ccc(-c2nc(-c3ccc4c(c3)OCCO4)c(-c3ccccn3)[nH]2)cc1,Z-AUC,[1],0.559 (inactive)
same,Z-AUC,[1]; [4],0.194
same,Z-AUC,[1]; measured here: PEO4 Z-AUC,0.167
Oc1cccc(-c2nc(N3CCOCC3)c3oc4ncccc4c3n2)c1,Z-AUC,[1],-0.82 (inactive)
same,Z-AUC,[1]; [4],-0.749
same,Z-AUC,[1]; measured here: PEO4 Z-AUC,-0.797
same,Potency,[3]; TFE3-RCC UOK109 viability,4.81 µM (active)
same,z-score,[3]; [7],-1.31
same,z-score,[3]; [8],-1.8
same,z-score,[3]; [9],-2.03
CCCc1nn(C)c2c(=O)[nH]c(-c3cc(S(=O)(=O)N4CCN(C)CC4)ccc3OCC)nc12,Z-AUC,[1],1.57 (inactive)
same,Z-AUC,[1]; [4],1.2
same,Z-AUC,[1]; measured here: PEO4 Z-AUC,0.991
same,"activity, negative = inhibition",[2]; [5],8.82% (inactive)
same,"activity, negative = inhibition",[2]; [6],0.131% (inactive)
same,Potency,3D7,inactive
same,Potency,7G8,11.2 µM (active)
same,Potency,AA1029,inactive
same,Potency,AS120,inactive
same,Potency,ATS189,inactive
same,Potency,ATS95,inactive
same,Potency,C2A,inactive
same,Potency,CP185,inactive
same,Potency,CP191,inactive
same,Potency,CP192,inactive
same,Potency,CP194,inactive
CCCCNc1cc(C(=O)O)cc(S(N)(=O)=O)c1Oc1ccccc1,Z-AUC,[1],-0.665 (inactive)
same,Z-AUC,[1]; [4],0.995
same,Z-AUC,[1]; measured here: PEO4 Z-AUC,0.519
same,z-score,[3]; [7],0.772
same,z-score,[3]; [8],0.679
same,z-score,[3]; [9],-1.8
same,"activity, negative = inhibition","[2]; at 12.8 µM (top of the series), parasite line A",-5.15% (inactive)
same,"activity, negative = inhibition","[2]; at 12.8 µM (top of the series), parasite line B",8.34% (inactive)
same,Potency,3D7,inactive
same,Potency,7G8,inactive
same,Potency,AA1029,inactive
same,Potency,AS120,inactive
same,Potency,ATS189,inactive
same,Potency,ATS95,inactive
same,Potency,C2A,inactive
same,Potency,CP185,inactive
same,Potency,CP191,inactive
same,Potency,CP192,inactive
same,Potency,CP194,inactive
NC(=O)c1ccc(I)c([N+](=O)[O-])c1,Z-AUC,[1],1.56 (inactive)
same,Z-AUC,[1]; [4],1.77
same,Z-AUC,[1]; measured here: PEO4 Z-AUC,1.61
same,z-score,[3]; [7],0.172
same,z-score,[3]; [8],0.616
same,z-score,[3]; [9],-0.107
S=C(NCc1ccc2c(c1)OCO2)N1CCN(c2ncnc3c2oc2ccccc23)CC1,Z-AUC,[1],-0.165 (inactive)
same,Z-AUC,[1]; [4],-1.16
same,Z-AUC,[1]; measured here: PEO4 Z-AUC,0.0465
Cc1cc(SCc2sc(-c3ccc(C(F)(F)F)cc3)nc2C)ccc1OCC(=O)O,Z-AUC,[1],1.25 (inactive)
same,Z-AUC,[1]; [4],0.45
same,Z-AUC,[1]; measured here: PEO4 Z-AUC,0.535
same,z-score,[3]; [7],0.936
same,z-score,[3]; [8],0.482
same,z-score,[3]; [9],0.629
O=NN(CCCl)C(=O)NCCCl,Z-AUC,[1],0.732 (inactive)
same,Z-AUC,[1]; [4],0.83
same,Z-AUC,[1]; measured here: PEO4 Z-AUC,0.781
same,z-score,[3]; [7],-0.0741
same,z-score,[3]; [8],1.48
same,z-score,[3]; [9],-0.0256
same,"activity, negative = inhibition",[2]; [5],-1.48% (inactive)
same,"activity, negative = inhibition",[2]; [6],4.82% (inactive)
same,Potency,3D7,inactive
same,Potency,7G8,inactive
same,Potency,AA1029,inactive
same,Potency,AS120,inactive
same,Potency,ATS189,inactive
same,Potency,ATS95,inactive
same,Potency,C2A,inactive
same,Potency,CP185,inactive
same,Potency,CP191,inactive
same,Potency,CP192,inactive
same,Potency,CP194,inactive
Cc1c(CN2CCN(C(=O)C(C)C)CC2)sc2c(N3CCOCC3)nc(-c3cnc(N)nc3)nc12,Potency,[3]; TFE3-RCC UOK109 viability,0.118 µM (active)
same,z-score,[3]; [7],-1.83
same,z-score,[3]; [8],-1.54
same,z-score,[3]; [9],-2.67
